# Experimental data as given in the supplement of paper PMC9844399.
# Test system: HeLa
# Test: nuclear count per well, robust Z-score vs DMSO; higher = more cells (less toxicity)
# Conditions: 10 µM; 6 h
# 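Note: Hoechst-stained nuclei counted by automated confocal imaging of four fields per well in 384-well plates, with the robust Z-score based on the per-plate DMSO median and robust SD.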
row,Compound,nuclear count per well
1,CC1(C)O[C@@H]2[C@@H](CO[C@@]3(COS(N)(=O)=O)OC(C)(C)O[C@@H]23)O1 [Topiramate],0.72
2,O=C(NCCCNc1nc(Nc2cccc(CN3CCOCC3)c2)ncc1C1CC1)C1CCC1,-2.72
3,NC(N)=Nc1nc(CSCC/C(N)=N/S(N)(=O)=O)cs1 [Famotidine],0.00418
4,Clc1ccc2c(c1)CCc1cccnc1C2=C1CCNCC1 [Desloratadine],0.226
5,COc1cccc2c1C(=O)c1c(O)c3c(c(O)c1C2=O)C[C@@](O)(C(=O)CO)C[C@@H]3O[C@H]1C[C@H](N)[C@@H](O)[C@H](C)O1,-8.97
6,CC(=O)[C@@]1(O)CC[C@H]2[C@@H]3C[C@H](C)C4=CC(=O)C=C[C@]4(C)[C@@]3(F)[C@@H](O)C[C@@]21C [Fluorometholone],-0.506
7,O=C1c2cccc3c2[C@H](CCC3)CN1[C@@H]1CN2CCC1CC2,0.471
8,CCN(CCO)CCCC(C)Nc1ccnc2cc(Cl)ccc12 (centres undefined) [Hydroxychloroquine],0.845
9,COC(=O)c1ccc(O)cc1 [Methylparaben],0.306
10,O=P(O)(O)C(O)(Cn1ccnc1)P(=O)(O)O [Zoledronic acid],0.461
11,COc1ccc(-c2ccc3cc(C(=O)O)ccc3c2)cc1C12CC3CC(CC(C3)C1)C2 [Adapalene],0.562
12,Cc1cnc(C(=O)NCCc2ccc(S(=O)(=O)NC(=O)NC3CCCCC3)cc2)cn1 [Glipizide],0.529
13,Nc1c(CC(=O)O)cccc1C(=O)c1ccc(Br)cc1 [Bromfenac],0.258
14,Cc1cn[nH]c1 [Fomepizole],0.665
15,COc1ccnc(C[S+]([O-])c2nc3cc(OC(F)F)ccc3[nH]2)c1OC (centres undefined) [Pantoprazole],-0.31
16,CCc1nc(N)nc(N)c1-c1ccc(Cl)cc1 [Pyrimethamine],0.643
17,O=C(O)C(S)=Cc1c[nH]c2ccc(F)cc12,-0.292

row,Compound,nuclear count per well
1,CN(C)CCCN1c2ccccc2Sc2ccc(Cl)cc21,0.0869
2,Cc1nccn1CC1CCc2c(c3ccccc3n2C)C1=O (centres undefined) [Ondansetron],0.0277
3,O=C1Nc2ccc(Cl)cc2[C@@](C#CC2CC2)(C(F)(F)F)O1 [Efavirenz],0.00509
4,CCN(CC)CCOC(=O)C1(C2CCCCC2)CCCCC1,0.0346
5,COc1cc2c3cc1Oc1c(OC)c(OC)cc4c1[C@@H](Cc1ccc(OC(=O)c5ccc([N+](=O)[O-])cc5)c(c1)Oc1ccc(cc1)C[C@@H]3N(C)CC2)N(C)CC4,1.12
6,COc1ccc2c(c1)c(CC(=O)O)c(C)n2C(=O)c1ccc(Cl)cc1 [Indomethacin],0.64
7,COc1ccc(C[C@H](N)C(=O)N[C@H]2[C@@H](O)[C@H](n3cnc4c(N(C)C)ncnc43)O[C@@H]2CO)cc1 [Puromycin.2HCl],-7.39
8,N=C(N)N,-0.264
9,CC(=O)NC(C)(C)C(=O)N1CCC[C@H]1C(=O)NC(C)(C)C(=O)N[C@@H](C)C(=O)NC(C)(C)C(=O)N[C@@H](C)C(=O)N[C@@H](CCC(N)=O)C(=O)NC(C)(C)C(=O)N[C@H](C(=O)NC(C)(C)C(=O)NCC(=O)N[C@@H](CC(C)C)C(=O)NC(C)(C)C(=O)N1CCC[C@H]1C(=O)N[C@H](C(=O)NC(C)(C)C(=O)NC(C)(C)C(=O)N[C@@H](CCC(=O)O)C(=O)N[C@@H](CCC(N)=O)C(=O)N[C@H](CO)Cc1ccccc1)C(C)C)C(C)C [Alamethicin],0.383
10,CCCCCCCCCCCCC/C=C/[C@@H](O)[C@H](CO)NC(=O)CCCCCCCCCCCCCCC [C16 Ceramide],0.167
11,CC(C)(Oc1ccc(CCNC(=O)c2ccc(Cl)cc2)cc1)C(=O)O [bezafibrate],-0.397
12,COc1cc2ncnc(Nc3cccc(Cl)c3)c2cc1OC,0.518
13,Cc1cccc(C)c1OCC(C)N (centres undefined),0.0147
14,CCCCCC[C@@H]([C@@H](C)O)n1cnc2c(N)ncnc21 (racemic),1.36
15,C[C@H]1CC[C@@]2(OC1)O[C@H]1C[C@H]3[C@@H]4CC[C@@H]5C[C@@H](O[C@@H]6O[C@H](CO)[C@H](O)[C@H](O)[C@H]6O[C@@H]6O[C@H](CO)[C@@H](O)[C@H](O)[C@H]6O)CC[C@]5(C)[C@H]4CC[C@]3(C)[C@H]1[C@@H]2C [Timosaponin A-III],0.239
16,CC1=C(/C=C/C(C)=C\C=C\C(C)=C\C(=O)O)C(C)(C)CCC1 [Alitretinoin],-0.277
17,C#C[C@]1(O)CC[C@H]2[C@@H]3CCc4cc(O)ccc4[C@H]3CC[C@@]21C [Ethinyl Estradiol],-0.137
